According to PubChem BioAssay (Tox21):
Records with an inconclusive call do not appear. The source made the active and inactive calls. Unless noted, calls follow the shape of the dose curve; as a rule, active = well fitted curve in the direction sought with a large enough effect in the repeat runs; inconclusive = weak or mixed curves; inactive = no such curve, though single readings can be large; an effect the other way counts as inactive or inconclusive.

Key:
[1] = A CellTox Green Cytotoxicity Assay to monitor cytotoxicity in HepG2 cells - 8 hour (AID 1224890); also: nearly all actives have a fitted effect of over 45% in size
Summary of the method: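 Cytotoxicity was tracked as dead-cell DNA fluorescence in HepG2 cells treated with test compounds at 37 C; each time-point value comes from one kinetic series spanning 0, 8, 16, 24, 32 and 40 h.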

[2] = qHTS assay to identify small molecule antagonists of the estrogen receptor alpha (ER-alpha) signaling pathway using the BG1 cell line in the presence of 0.1 nM 17-beta-estradiol - cell viability counter screen (AID 1259241); also: nearly all actives have a fitted effect of over 40% in size
Summary of the method: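 Following 5 days in phenol red-free medium with charcoal-stripped serum, VM7Luc4E2 cells received test compounds alongside 0.1 nM 17beta-estradiol (final) at 37C for 22 hr. Live cells were then quantified via protease-substrate fluorescence.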

[3] = qHTS assay to identify small molecule antagonists of the androgen receptor (AR) signaling pathway using the MDA cell line in the presence of 0.5 nM R1881 - cell viability counter screen (AID 1259242); also: nearly all actives have a fitted effect of over 45% in size
Summary of the method: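 Cells seeded at 3,000/well and allowed 5 hr at 37C, 0% CO2 before compound transfer and R1881 (0.5 nM final) addition; 16 hr later, live-cell protease fluorescence indicated cytotoxicity.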

[4] = qHTS assay to identify small molecule HDAC inhibitors (AID 1259364); also: potency is read from the fitted curve at half-maximal effect;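 also: wild-type HCT-116 cells with endogenous class I/II HDAC activity; nearly all actives have a fitted effect of over 45% in size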
Summary of the method: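 HCT-116 wt cells, 1,500/well, overnight attach. Compounds (DMSO) 2 h, 37 °C. HDAC-Glo I/II, 30 min RT. Luminescence.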

[5] = qHTS assay to identify small molecule HDAC inhibitors - cell viability counter screen (AID 1259365); also: series mostly up to about 92 µM; nearly all actives have a fitted effect of over 50% in size
Summary of the method: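 HCT-116 wild-type, overnight attachment; 2hr drug exposure, 37C; CellTiter-Glo luminescent ATP readout after 30min RT.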

[6] = qHTS assay to identify small molecule agonists of the sonic hedgehog signaling (Shh) pathway - cell viability counter screen (AID 1259366); also: nearly all actives have a fitted effect of over 50% in size
Summary of the method: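 Compounds in DMSO were pin-transferred onto 3T3 Gli1-Luc cells that had settled 4hr; plates then stood 24hr at 37C and 5% CO2. One hour before the end, CellTiter-Fluor was added and fluorescence recorded.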

[7] = qHTS assay to identify small molecule antagonists of the sonic hedgehog signaling (Shh) pathway - cell viability counter screen (AID 1259367); also: nearly all actives have a fitted effect of over 55% in size
Summary of the method: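 Cytotoxicity was assessed in parallel with Shh reporter activity by measuring live-cell protease fluorescence (CellTiter-Fluor) in NIH/3T3 cells stably carrying Gli1-Luc, treated with compound under conditioned medium stimulation for 23 hr plus 1 hr reagent incubation.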

[8] = qHTS assay to identify small molecule agonists of the sonic hedgehog signaling (Shh) pathway (AID 1259368; calls by dose curve;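 also: NIH/3T3-derived 3T3Gli1-Luc cells carrying a stable Gli1-driven firefly luciferase reporter; series mostly up to about 92 µM; nearly all actives have a fitted effect of over 15% in size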)
Summary of the method: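 Following a 24 hr incubation with DMSO-dissolved compounds at 37 C, 5% CO2, Gli1-Luc NIH/3T3-derived cells received luciferase reagent for 30 min at room temperature prior to luminescence measurement.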

[9] = qHTS assay to identify small molecule antagonists of the sonic hedgehog signaling (Shh) pathway (AID 1259369; calls by dose curve; also: nearly all actives have a fitted effect of over 45% in size; also: potency is read from the fitted curve at half-maximal effect)
Summary of the method: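 Read-out is luminescence from a firefly luciferase gene controlled by the Gli1 response element, in 3T3Gli1-Luc cells pre-incubated 4hr then exposed to compounds and conditioned medium for 24hr.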

[10] = biological target: Estrogen receptor beta (Homo sapiens) (UniProt Q92731); test: qHTS assay to identify small molecule agonists of the estrogen receptor beta (ER-beta) signaling pathway (AID 1259377; active = well fitted activation curve with a large enough effect in the signal ratio in the repeat runs, not every such curve was filed as active; the % refers to the signal ratio)
Chain of Estrogen receptor beta (Homo sapiens) (Q92731 whole entry, looked up): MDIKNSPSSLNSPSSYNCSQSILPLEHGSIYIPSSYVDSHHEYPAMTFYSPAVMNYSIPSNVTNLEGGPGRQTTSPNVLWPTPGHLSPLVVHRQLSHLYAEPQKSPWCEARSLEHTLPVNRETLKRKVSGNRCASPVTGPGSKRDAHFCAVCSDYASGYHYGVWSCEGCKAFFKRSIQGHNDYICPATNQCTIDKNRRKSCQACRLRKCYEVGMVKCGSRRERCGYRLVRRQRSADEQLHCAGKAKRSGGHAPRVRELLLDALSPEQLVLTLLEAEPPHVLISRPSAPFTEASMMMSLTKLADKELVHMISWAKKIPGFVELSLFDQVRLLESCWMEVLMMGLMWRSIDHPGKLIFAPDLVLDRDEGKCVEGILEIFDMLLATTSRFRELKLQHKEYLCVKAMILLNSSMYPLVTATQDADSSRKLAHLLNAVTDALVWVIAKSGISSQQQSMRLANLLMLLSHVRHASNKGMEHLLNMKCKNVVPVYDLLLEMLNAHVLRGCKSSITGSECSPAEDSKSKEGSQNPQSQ
Summary of the method: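 qHTS in ER-beta-UAS-bla HEK293T cells: 6 hr settling, then 16 hr compound at 37C, then LiveBLAzer substrate 2 h at RT before fluorescence reading.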

[11] = biological target: Estrogen receptor beta (Homo sapiens) (UniProt Q92731); test: qHTS assay to identify small molecule antagonists of the estrogen receptor beta (ER-beta) signaling pathway (AID 1259378; active = well fitted inhibition curve with a large enough effect in the signal ratio in the repeat runs, not every such curve was filed as active; the % refers to the signal ratio; also: potency is read from the fitted curve at half-maximal effect)
Summary of the method: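 ER-beta-UAS-bla HEK293T (GripTite) cells in 2% charcoal-stripped FBS medium were preincubated 6 hr at 37C, dosed with compound, then stimulated with 1 nM E2 (final) for 16 hr; beta-lactamase reporter read by B/G FRET fluorescence after 2 hr substrate loading.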

[12] = qHTS assay to identify small molecule agonists of the androgen receptor (AR) signaling pathway in the presence of an antagonist - cell viability counter screen (AID 1259379);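 also: MDA-kb2 human breast cancer cells carrying an MMTV luciferase reporter; series mostly up to about 92 µM; nearly all actives have a fitted effect of over 25% in size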
Summary of the method: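 Each compound was tested at 15 concentrations on MDA-kb2 cells in the presence of 3.0uM nilutamide. Viability was measured by CellTiter-Fluor fluorescence after a 16 hr incubation at 37C in a CO2-free atmosphere.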

[13] = qHTS assay to identify small molecule agonists of the estrogen receptor beta (ER-beta) signaling pathway - cell viability counter screen (AID 1259380); also: nearly all actives have a fitted effect of over 30% in size
Summary of the method: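 Compounds dissolved in DMSO were pin-transferred onto ER-beta-UAS-bla HEK293T cells that had settled 6 hr, and exposure ran 16 hr at 37C. Following the reporter read, CellTiter-Glo luminescence after 30 min at room temperature indicated cytotoxicity.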

[14] = qHTS assay to identify small molecule antagonists of the estrogen receptor beta (ER-beta) signaling pathway - cell viability counter screen (AID 1259382); also: series mostly up to about 92 µM; nearly all actives have a fitted effect of over 55% in size
Summary of the method: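 CellTiter-Glo ATP luminescence measured after the LiveBLAzer read in the same wells; ER-beta-UAS-bla HEK293T cells, 16 hr compound treatment with 1nM 17-beta-estradiol agonist at 37C, 5% CO2.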

[15] = biological target: Estrogen receptor (Homo sapiens) (UniProt P03372); test: qHTS assay to identify small molecule antagonists of the estrogen receptor alpha (ER-alpha) signaling pathway using the BG1 cell line in the presence of 0.1 nM 17-beta-estradiol (AID 1259244); also: nearly all actives have a fitted effect of over 50% in size
Chain of Estrogen receptor (Homo sapiens) (P03372 whole entry, looked up): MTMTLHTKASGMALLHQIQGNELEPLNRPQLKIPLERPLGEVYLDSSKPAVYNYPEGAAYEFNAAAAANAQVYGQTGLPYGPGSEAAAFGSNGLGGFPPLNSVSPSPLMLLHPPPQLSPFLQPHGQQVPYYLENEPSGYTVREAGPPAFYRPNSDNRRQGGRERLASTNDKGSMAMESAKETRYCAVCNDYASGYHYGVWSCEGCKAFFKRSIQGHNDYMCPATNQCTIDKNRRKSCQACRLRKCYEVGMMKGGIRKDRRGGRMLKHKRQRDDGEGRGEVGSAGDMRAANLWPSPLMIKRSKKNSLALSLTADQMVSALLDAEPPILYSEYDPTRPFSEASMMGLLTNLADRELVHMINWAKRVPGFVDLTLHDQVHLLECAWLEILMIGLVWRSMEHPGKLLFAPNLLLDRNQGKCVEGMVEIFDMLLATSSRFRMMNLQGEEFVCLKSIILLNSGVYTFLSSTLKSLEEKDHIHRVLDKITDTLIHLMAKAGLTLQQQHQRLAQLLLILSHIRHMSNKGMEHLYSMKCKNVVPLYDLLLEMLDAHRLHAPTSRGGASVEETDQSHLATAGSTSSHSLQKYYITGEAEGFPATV
Summary of the method: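 Luciferase signal from VM7Luc4E2 ERE-reporter cells, co-dosed with test compound and 0.1 nM final 17beta-estradiol for 22 h, read with ONE-Glo.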

[16] = biological target: Estrogen receptor (Homo sapiens) (UniProt P03372); test: qHTS assay to identify small molecule agonists of the estrogen receptor alpha (ER-alpha) signaling pathway in the presence of an antagonist (AID 1259383; calls by dose curve; also: nearly all actives have a fitted effect of over 15% in size; also: potency is read from the fitted curve at half-maximal effect; as to activation: top concentration of the series differs between compounds)
Summary of the method: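 Luminescent ERE-luciferase reporter, VM7Luc4E2 cells (endogenous ER-alpha); 10.0nM ICI-182,780 final; 15-point compound titration; 22hr at 37C; ONE-Glo, 30min RT.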

[17] = qHTS assay to identify small molecule agonists or antagonists of the thyroid stimulating hormone receptor (TSHR) signaling pathway - wild type cell line counter screen (AID 1259384; calls by dose curve)
Summary of the method: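 Wild-type HEK293 cells were plated 18 h at 37 C/5% CO2, pin-dosed with compound plus Ro20-1724 medium, held 30 min at room temperature, then given cAMP-d2 and anti-cAMP-cryptate; fluorescence was read after 1 h. Fifteen concentrations, triplicate.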

[18] = qHTS assay to identify small molecule phospholipidosis (PLD) inducers (AID 1259344; active = well fitted curve in the direction sought with a large enough effect; an effect the other way counts as inactive or inconclusive)
Summary of the method: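 Cells (HepG2, 900 per well) attach for 4 h, receive LipidTOX Red and compound together, incubate 24 h at 37 C, are fixed 30 min with paraformaldehyde/Hoechst, then imaged at one site per well.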

[19] = biological target: Androgen receptor (Homo sapiens) (UniProt P10275); test: qHTS assay to identify small molecule agonists of the androgen receptor (AR) signaling pathway in the presence of an antagonist (AID 1259381; calls by dose curve; also: nearly all actives have a fitted effect of over 15% in size)
Chain of Androgen receptor (Homo sapiens) (P10275 whole entry, looked up): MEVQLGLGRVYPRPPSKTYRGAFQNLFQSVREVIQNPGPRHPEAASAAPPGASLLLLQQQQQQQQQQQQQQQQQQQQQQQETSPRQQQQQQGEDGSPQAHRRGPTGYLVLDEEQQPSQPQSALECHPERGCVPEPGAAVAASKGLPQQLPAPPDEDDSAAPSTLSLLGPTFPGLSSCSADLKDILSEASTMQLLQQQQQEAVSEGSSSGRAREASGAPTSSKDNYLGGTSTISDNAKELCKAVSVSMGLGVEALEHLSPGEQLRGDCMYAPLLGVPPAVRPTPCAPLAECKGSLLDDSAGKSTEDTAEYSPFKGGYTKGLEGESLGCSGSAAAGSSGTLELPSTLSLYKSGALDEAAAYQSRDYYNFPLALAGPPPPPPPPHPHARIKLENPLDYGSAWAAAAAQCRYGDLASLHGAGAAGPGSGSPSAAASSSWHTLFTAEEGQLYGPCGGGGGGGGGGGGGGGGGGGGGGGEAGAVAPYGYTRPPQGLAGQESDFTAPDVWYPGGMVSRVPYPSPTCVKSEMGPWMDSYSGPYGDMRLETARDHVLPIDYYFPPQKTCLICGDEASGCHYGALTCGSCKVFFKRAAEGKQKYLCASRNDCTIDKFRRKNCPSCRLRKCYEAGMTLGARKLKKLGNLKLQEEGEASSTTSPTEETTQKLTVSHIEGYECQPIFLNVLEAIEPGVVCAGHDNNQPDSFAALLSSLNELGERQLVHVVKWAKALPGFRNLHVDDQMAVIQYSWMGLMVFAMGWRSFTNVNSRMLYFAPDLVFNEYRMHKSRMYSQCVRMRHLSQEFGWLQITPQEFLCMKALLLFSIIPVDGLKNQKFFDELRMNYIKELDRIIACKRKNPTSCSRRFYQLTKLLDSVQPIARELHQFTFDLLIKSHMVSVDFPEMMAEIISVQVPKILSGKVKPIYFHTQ
Summary of the method: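 Plated MDA-kb2 cells (3,000/well) were pre-incubated 5hr, given nilutamide (3.0uM final) or buffer, then dosed with compounds in DMSO at 15 concentrations. Luciferase activity was quantified by luminescence after 16hr at 37C.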

Measured: Potency

CC(O)CN(CCCN(C)C)CCCN(C)C (stereo not given)
inactive: [1] | [2] | [3] | [4] | [5] | [6] | [7] | [8] | [9] | [10] | [11] | [12] | [13] | [14]

Nc1cc(N)cc(C(=O)O)c1
inactive: [1] | [2] | [3] | [15] | [5] | [6] | [7] | [8] | [9] | [10] | [11] | [12] | [13] | [14]

O=C1OC(=O)c2cc([N+](=O)[O-])ccc21
inactive: [1] | [2] | [3] | [15] | [4] | [5] | [7] | [8] | [9] | [10] | [12] | [13] | [14] | [16] | [17]

Nc1ccc2cc(S(=O)(=O)O)ccc2c1
inactive: [1] | [2] | [3] | [15] | [4] | [5] | [7] | [8] | [9] | [12] | [13] | [14] | [16] | [17]

C/C=C1\C(=O)C[C@H]2[C@@H]3CCC4=CC(=O)CC[C@]4(C)[C@H]3CC[C@]12C
inactive: [1] | [2] | [3] | [15] | [4] | [5] | [7] | [8] | [10] | [12] | [13] | [14] | [16]
active: [9] 5.99 µM | [11] 26.8 µM

CC12CCC(CC1=O)C2(C)C (stereo not given)
inactive: [1] | [2] | [3] | [15] | [4] | [5] | [7] | [8] | [9] | [10] | [12] | [13] | [14] | [16]

CCOC(=O)[C@H](CCc1ccccc1)N[C@@H](C)C(=O)N1CCC[C@H]1C(=O)O
inactive: [1] | [2] | [3] | [18] | [4] | [5] | [6] | [7] | [8] | [9] | [12] | [14] | [17]

NC(CS)C(=O)O (stereo not given)
inactive: [1] | [2] | [3] | [18] | [5] | [7] | [8] | [12] | [13] | [14] | [17]

CCCCC1CCCCC(=O)O1 (stereo not given)
inactive: [1] | [2] | [3] | [15] | [5] | [6] | [7] | [8] | [9] | [12] | [13] | [14] | [16]

CC(C)CCCC(C)CCCC(C)CCCCC(C)CCCC(C)CCCC(C)C (stereo not given)
inactive: [1] | [2] | [3] | [18] | [4] | [5] | [7] | [8] | [12] | [13] | [14] | [17]

Oc1ccc2c(c1)OC[C@@H](N1CCC(O)(c3ccc(F)cc3)CC1)[C@H]2O
inactive: [1] | [2] | [3] | [15] | [5] | [6] | [7] | [10] | [12] | [13] | [14] | [17]
active: [4] 2.37 µM

CC(=O)c1ccc(C)cc1
inactive: [1] | [2] | [3] | [15] | [4] | [5] | [6] | [7] | [8] | [12] | [13] | [14] | [16]

COc1ccc2cc(C=O)ccc2c1
inactive: [1] | [2] | [3] | [15] | [4] | [5] | [6] | [7] | [8] | [11] | [12] | [13] | [19] | [14] | [16] | [17]

COc1cc(C(=O)N2CCOCC2)cc(OC)c1OC
inactive: [1] | [2] | [3] | [18] | [4] | [5] | [6] | [7] | [8] | [9] | [12] | [13] | [14]

C=C(C)C1CC=C(C)C(O)C1 (stereo not given)
inactive: [1] | [2] | [3] | [15] | [4] | [5] | [6] | [7] | [8] | [12] | [13] | [14] | [16]

C(=C(c1ccccc1)c1ccccc1)c1ccccc1
inactive: [1] | [2] | [3] | [15] | [4] | [5] | [6] | [7] | [8] | [10] | [12] | [14]
active: [16] 17.2 µM

O=[N+]([O-])c1ccc(CCO)cc1
inactive: [1] | [2] | [3] | [15] | [4] | [5] | [6] | [7] | [8] | [12] | [13] | [14] | [16]

COC(=O)CCCC(=O)O
inactive: [1] | [2] | [3] | [15] | [5] | [6] | [7] | [8] | [9] | [10] | [11] | [12] | [13] | [14] | [16] | [17]
